Assay [1] addresses T1, Inhibitor of nuclear factor kappa-B kinase subunit epsilon (Homo sapiens) (UniProt Q14164).
T1 sequence (whole entry): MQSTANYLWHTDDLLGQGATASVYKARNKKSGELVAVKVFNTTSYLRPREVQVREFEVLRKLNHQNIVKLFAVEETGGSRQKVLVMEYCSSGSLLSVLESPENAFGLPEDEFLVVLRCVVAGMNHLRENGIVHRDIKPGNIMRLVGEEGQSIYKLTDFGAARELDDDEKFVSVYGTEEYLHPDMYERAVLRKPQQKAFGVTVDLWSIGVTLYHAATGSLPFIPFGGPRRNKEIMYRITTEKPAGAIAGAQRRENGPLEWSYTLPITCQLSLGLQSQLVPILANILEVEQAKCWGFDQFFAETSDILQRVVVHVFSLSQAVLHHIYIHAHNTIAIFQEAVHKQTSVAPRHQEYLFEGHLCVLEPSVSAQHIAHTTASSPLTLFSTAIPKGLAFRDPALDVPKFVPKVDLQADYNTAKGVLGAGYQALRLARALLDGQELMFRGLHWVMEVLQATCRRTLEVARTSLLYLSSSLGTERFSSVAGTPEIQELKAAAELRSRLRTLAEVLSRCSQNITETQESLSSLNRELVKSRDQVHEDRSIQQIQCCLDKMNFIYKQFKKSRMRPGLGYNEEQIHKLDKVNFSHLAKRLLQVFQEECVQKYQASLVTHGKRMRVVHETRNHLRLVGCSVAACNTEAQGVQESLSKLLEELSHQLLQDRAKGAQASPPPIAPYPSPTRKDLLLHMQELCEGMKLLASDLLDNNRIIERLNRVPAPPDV
Particulars: at 1 µM.

The target in assay [2] is T2, Serine/threonine-protein kinase Nek1 (Homo sapiens) (UniProt Q96PY6).
T2 sequence (whole entry): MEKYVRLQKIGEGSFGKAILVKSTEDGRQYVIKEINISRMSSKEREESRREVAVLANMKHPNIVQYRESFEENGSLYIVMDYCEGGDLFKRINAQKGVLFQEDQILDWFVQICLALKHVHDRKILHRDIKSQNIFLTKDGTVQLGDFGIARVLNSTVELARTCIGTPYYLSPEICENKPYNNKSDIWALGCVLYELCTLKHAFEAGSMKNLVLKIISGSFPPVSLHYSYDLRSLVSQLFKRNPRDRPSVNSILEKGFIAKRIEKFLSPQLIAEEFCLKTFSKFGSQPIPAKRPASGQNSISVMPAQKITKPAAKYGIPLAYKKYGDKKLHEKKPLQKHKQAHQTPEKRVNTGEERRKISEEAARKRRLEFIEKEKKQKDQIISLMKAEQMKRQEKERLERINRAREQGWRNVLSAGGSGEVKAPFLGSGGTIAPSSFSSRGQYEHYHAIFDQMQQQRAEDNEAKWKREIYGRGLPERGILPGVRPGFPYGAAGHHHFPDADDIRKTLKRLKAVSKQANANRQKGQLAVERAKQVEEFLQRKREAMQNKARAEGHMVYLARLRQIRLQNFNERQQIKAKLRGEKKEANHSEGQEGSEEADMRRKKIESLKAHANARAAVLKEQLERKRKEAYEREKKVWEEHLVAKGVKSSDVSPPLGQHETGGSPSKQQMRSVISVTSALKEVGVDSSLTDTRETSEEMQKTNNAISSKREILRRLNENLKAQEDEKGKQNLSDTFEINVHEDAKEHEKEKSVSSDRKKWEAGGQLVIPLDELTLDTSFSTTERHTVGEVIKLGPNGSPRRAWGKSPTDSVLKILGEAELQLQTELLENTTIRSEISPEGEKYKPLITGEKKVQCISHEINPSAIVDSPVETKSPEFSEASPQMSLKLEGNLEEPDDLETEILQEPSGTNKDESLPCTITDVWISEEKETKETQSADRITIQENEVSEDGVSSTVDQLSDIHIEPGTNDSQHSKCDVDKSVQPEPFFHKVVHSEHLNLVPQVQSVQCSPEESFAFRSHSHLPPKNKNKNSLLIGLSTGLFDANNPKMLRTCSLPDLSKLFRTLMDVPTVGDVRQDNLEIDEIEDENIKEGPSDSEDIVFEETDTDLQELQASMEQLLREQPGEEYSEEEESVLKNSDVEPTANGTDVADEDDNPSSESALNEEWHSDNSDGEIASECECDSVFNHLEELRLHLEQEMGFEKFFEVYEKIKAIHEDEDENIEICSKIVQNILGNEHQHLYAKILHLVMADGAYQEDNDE
Particulars: at 0.1 µM.

Assay [3] deals with T2, Serine/threonine-protein kinase Nek1 (Homo sapiens). Conditions: at 1 µM.
For assay [4], the target named is T3, Serine/threonine-protein kinase Nek2 (Homo sapiens) (UniProt P51955).
T3 sequence (whole entry): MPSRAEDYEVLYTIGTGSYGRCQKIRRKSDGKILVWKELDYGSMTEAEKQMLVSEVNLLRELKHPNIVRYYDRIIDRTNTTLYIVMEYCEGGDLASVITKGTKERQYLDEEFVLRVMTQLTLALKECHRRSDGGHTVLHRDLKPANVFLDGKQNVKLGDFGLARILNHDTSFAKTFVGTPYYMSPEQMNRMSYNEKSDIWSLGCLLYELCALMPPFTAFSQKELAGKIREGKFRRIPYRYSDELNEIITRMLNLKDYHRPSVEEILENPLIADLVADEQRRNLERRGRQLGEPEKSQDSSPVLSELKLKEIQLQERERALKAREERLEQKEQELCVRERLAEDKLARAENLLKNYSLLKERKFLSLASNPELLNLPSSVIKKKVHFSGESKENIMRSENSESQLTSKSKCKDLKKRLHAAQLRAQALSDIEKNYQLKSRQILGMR
Conditions: at 0.1 µM.

In assay [5] the target is T3, Serine/threonine-protein kinase Nek2 (Homo sapiens). Conditions: at 1 µM.
Assay [6] has as its target Serine/threonine-protein kinase Nek6 (Homo sapiens) (UniProt Q9HC98). Conditions: at 0.1 µM.
For assay [7] the target is unchanged. Particulars: at 1 µM.
Assay [8] addresses Serine/threonine-protein kinase Nek7 (Homo sapiens) (UniProt Q8TDX7). Particulars: at 0.1 µM.
The target is the same in assay [9]. Particulars: at 1 µM.
The target in assay [10] is T4, Serine/threonine-protein kinase Nek9 (Homo sapiens) (UniProt Q8TD19).
T4 sequence (whole entry): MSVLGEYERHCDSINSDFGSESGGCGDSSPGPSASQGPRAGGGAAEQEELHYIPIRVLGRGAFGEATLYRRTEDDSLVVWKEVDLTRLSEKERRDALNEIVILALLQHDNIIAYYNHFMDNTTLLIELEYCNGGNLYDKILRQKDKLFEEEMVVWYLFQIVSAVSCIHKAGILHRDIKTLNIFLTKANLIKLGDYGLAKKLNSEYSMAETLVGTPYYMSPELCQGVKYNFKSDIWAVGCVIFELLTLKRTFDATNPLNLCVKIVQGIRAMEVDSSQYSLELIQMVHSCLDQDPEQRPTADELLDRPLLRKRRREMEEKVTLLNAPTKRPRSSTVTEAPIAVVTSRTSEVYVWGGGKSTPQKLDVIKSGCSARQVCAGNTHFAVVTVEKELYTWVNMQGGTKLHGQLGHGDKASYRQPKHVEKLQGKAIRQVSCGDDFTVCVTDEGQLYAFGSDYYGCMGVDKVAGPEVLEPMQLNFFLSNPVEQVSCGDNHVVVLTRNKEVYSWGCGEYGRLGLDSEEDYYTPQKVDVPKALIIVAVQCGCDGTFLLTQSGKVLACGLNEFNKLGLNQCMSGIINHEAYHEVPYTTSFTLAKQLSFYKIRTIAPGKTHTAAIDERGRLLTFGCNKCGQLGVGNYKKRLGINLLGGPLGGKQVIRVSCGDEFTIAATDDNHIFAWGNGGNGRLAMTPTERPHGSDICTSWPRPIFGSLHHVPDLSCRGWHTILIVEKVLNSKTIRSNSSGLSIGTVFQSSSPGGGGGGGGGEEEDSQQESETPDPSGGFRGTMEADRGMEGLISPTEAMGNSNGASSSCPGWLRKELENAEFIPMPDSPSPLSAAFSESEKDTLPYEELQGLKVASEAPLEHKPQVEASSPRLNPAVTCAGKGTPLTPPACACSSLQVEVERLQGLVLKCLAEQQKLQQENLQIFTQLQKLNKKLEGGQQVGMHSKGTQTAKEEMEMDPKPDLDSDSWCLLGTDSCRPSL
Particulars: at 0.1 µM.

Assay [11] addresses T4, Serine/threonine-protein kinase Nek9 (Homo sapiens). Particulars: at 1 µM.
The target of assay [12] is Serine/threonine-protein kinase PLK1 (Homo sapiens) (UniProt P53350). Conditions: at 0.1 µM.
Sequence of Serine/threonine-protein kinase PLK1 (Homo sapiens) (P53350 whole entry): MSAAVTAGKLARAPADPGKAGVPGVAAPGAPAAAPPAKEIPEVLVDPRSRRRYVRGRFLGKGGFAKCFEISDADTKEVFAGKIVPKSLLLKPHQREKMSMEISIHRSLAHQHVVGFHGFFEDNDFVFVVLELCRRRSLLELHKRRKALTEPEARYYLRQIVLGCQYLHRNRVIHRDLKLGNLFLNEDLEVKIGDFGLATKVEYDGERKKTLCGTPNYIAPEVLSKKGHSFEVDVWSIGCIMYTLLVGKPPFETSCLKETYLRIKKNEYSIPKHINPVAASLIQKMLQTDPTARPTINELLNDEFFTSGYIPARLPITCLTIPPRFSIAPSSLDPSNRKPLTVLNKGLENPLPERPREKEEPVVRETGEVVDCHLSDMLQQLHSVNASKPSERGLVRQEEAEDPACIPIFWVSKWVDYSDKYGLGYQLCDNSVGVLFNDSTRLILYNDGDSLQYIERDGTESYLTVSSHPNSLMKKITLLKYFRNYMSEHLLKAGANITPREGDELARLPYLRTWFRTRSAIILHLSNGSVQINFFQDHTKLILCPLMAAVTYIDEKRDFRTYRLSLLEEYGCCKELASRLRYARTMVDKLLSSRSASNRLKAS
Assay [13] shares this target. Particulars: at 1 µM.
For assay [14], the target named is T5, Dual specificity protein kinase TTK (Homo sapiens) (UniProt P33981).
T5 sequence (whole entry): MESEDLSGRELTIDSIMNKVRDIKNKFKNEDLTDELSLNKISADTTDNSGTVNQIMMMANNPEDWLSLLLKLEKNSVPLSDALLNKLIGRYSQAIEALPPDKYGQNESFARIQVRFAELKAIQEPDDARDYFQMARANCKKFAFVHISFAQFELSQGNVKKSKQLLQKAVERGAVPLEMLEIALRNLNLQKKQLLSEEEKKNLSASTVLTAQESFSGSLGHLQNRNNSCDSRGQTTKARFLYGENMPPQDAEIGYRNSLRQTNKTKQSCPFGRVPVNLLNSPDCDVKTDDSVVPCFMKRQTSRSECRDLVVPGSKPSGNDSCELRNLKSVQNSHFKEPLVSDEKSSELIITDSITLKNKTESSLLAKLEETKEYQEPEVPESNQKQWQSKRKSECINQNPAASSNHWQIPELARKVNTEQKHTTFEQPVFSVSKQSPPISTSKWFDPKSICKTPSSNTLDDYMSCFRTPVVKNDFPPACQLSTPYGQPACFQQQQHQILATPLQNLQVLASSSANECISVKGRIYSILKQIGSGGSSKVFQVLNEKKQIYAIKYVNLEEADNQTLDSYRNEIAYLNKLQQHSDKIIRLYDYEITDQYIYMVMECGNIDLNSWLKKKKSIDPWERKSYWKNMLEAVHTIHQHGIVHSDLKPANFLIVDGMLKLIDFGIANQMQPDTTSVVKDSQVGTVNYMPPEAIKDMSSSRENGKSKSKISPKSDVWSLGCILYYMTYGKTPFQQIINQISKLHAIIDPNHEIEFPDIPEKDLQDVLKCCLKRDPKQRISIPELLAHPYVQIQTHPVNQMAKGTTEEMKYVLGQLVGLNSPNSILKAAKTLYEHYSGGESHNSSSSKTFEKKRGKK
Particulars: at 0.1 µM.

The subject of assay [15] is T6, Receptor-type tyrosine-protein kinase FLT3 (Homo sapiens), P36888 [D835Y].
T6 sequence (whole entry): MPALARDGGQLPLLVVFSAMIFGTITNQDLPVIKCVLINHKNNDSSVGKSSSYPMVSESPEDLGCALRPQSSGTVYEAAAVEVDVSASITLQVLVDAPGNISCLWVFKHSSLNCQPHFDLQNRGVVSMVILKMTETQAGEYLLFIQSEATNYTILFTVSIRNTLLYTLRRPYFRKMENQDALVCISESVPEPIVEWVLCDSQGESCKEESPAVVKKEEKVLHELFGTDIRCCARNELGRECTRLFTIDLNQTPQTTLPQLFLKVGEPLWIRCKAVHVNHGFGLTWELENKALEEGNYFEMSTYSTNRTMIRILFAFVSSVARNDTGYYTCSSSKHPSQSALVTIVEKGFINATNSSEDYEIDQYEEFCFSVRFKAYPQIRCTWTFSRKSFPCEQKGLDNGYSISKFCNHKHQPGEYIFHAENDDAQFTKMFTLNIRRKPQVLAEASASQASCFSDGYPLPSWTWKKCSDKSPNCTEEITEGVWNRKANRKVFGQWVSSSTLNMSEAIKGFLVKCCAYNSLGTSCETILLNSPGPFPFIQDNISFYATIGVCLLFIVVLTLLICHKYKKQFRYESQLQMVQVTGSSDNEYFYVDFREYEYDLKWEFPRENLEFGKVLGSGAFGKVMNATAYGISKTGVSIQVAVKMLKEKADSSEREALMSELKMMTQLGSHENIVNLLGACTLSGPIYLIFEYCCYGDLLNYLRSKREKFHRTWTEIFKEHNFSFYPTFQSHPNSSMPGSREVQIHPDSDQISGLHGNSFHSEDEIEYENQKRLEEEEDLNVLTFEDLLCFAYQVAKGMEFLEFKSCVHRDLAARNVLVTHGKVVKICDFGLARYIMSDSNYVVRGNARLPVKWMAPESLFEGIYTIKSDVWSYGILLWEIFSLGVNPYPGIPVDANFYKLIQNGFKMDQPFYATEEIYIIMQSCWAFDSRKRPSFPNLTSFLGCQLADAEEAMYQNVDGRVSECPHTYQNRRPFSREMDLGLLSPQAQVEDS
Particulars: at 1 µM.

Assay [16] addresses Vascular endothelial growth factor receptor 3 (Homo sapiens) (UniProt P35916). Conditions: at 0.1 µM.
For assay [17] the target is unchanged. Particulars: at 1 µM.
The target of assay [18] is Macrophage colony-stimulating factor 1 receptor (Homo sapiens) (UniProt P07333). Conditions: at 0.1 µM.
Sequence of Macrophage colony-stimulating factor 1 receptor (Homo sapiens) (P07333 whole entry): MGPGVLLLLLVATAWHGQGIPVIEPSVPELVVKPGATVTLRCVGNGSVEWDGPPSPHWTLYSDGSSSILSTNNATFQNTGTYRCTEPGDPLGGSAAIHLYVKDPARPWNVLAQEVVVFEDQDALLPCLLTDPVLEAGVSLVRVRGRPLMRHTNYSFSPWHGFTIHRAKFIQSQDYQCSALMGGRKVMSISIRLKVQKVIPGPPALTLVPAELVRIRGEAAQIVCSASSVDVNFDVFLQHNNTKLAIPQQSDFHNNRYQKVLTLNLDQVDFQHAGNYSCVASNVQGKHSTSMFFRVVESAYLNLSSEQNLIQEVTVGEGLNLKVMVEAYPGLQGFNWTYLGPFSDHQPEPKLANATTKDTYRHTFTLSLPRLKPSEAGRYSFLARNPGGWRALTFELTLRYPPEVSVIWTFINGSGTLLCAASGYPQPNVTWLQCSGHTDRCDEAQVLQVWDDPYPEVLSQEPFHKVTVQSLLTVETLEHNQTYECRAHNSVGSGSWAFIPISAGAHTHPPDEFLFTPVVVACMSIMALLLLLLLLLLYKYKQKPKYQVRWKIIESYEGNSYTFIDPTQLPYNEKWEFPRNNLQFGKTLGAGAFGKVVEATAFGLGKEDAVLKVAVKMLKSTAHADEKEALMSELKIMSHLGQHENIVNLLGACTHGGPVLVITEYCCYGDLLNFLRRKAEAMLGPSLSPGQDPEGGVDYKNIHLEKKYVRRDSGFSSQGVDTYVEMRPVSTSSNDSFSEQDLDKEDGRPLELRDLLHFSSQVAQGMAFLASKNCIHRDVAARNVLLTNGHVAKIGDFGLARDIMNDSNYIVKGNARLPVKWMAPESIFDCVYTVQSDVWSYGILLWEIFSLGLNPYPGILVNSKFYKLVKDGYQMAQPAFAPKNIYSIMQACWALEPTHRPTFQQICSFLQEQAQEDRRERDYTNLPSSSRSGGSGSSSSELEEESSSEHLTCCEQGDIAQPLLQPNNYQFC
For assay [19] the target is unchanged. Particulars: at 1 µM.
For assay [20], the target named is Tyrosine-protein kinase Fyn (Homo sapiens) (UniProt P06241). Particulars: at 0.1 µM.
Sequence of Tyrosine-protein kinase Fyn (Homo sapiens) (P06241 2-537 limits assumed): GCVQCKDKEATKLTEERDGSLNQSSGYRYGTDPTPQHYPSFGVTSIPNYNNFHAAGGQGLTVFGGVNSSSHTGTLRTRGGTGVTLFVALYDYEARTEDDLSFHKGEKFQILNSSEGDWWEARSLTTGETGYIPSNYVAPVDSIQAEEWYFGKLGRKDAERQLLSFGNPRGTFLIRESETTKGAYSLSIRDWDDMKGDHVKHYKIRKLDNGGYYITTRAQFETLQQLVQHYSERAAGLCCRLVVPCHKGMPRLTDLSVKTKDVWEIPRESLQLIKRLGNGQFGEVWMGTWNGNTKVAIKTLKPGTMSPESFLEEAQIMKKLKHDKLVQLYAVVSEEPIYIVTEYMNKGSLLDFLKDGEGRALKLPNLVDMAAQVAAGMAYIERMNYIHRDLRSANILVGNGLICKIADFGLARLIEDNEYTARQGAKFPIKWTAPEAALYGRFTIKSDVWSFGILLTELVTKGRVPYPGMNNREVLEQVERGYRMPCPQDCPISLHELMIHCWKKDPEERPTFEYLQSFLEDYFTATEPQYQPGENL

Sequence of Serine/threonine-protein kinase Nek7 (Homo sapiens) (Q8TDX7 whole entry, looked up): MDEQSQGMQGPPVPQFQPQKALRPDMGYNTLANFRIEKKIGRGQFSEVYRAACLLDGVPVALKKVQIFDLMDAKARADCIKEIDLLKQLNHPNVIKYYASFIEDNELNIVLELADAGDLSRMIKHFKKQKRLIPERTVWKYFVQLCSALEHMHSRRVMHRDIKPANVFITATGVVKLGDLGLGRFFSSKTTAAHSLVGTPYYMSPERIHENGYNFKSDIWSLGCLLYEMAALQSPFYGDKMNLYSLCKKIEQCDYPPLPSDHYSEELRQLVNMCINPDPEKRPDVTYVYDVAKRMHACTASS
Sequence of Vascular endothelial growth factor receptor 3 (Homo sapiens) (P35916 whole entry): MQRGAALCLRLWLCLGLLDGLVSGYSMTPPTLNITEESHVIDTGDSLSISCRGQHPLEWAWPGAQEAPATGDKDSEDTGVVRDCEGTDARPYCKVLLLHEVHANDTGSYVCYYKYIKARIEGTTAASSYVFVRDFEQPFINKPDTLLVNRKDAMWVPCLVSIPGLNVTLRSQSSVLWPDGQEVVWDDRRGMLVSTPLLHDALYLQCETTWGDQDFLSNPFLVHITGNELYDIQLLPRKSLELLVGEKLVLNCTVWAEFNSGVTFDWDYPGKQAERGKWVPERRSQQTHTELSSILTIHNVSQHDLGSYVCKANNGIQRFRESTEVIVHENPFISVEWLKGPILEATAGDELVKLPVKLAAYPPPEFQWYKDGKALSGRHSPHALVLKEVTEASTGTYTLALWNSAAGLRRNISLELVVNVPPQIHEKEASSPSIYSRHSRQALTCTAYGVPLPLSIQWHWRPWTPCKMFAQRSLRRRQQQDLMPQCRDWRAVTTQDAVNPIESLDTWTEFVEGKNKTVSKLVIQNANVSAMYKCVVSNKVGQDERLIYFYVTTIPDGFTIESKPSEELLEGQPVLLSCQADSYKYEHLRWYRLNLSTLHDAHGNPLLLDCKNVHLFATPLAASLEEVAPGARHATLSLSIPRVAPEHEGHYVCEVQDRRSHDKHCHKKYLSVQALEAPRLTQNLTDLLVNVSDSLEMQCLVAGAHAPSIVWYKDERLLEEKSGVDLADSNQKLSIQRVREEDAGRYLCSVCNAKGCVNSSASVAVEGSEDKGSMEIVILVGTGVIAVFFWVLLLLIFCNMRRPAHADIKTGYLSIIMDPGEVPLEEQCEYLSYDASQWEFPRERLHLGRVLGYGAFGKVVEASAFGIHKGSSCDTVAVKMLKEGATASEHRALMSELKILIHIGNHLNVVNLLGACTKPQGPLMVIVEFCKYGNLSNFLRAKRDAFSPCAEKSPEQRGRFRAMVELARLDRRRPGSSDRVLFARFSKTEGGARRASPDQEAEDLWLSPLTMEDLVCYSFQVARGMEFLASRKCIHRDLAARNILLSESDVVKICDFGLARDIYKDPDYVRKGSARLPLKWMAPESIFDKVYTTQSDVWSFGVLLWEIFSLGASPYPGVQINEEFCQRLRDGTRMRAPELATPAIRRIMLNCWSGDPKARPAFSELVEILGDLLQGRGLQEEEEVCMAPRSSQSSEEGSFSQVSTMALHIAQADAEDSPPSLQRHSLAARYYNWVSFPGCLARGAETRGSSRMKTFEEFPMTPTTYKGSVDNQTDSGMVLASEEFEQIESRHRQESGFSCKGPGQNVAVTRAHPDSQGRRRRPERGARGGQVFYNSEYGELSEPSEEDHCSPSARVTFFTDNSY
Sequence of Serine/threonine-protein kinase Nek6 (Homo sapiens) (Q9HC98 whole entry): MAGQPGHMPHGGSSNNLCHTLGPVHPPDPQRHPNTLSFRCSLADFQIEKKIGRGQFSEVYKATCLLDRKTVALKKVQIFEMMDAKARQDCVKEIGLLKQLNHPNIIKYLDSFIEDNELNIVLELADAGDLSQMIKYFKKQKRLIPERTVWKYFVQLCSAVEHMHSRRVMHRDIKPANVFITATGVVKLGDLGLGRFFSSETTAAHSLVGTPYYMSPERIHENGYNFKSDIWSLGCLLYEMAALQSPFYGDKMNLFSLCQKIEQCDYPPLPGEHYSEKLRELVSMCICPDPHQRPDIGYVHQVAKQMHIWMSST

In general, inhibition refers to the drop in the measured response relative to a control, in per cent. Take `CC(C)c1ccc2c(c1)NC(=O)/C2=N/Nc1ccc(S(N)(=O)=O)cc1`: the inhibition in assay [1] was -1.41%; in assay [2], 0.8%; in assay [3] it was -0.15%; in assay [4], 1.08%; in [5] it was 0.29%; in assay [6], 1.12%. For the same compound, the inhibition in assay [7] is 2.08%; in [8] it was -0.24%; in assay [9] it was 1.29%; in [10] it was 2.87%; in assay [11], 4.79%; in [12], 2.6%. Besides, the inhibition in assay [13] was determined as 1.38%; in [14], 2.93%; in [15], 3.33%; in [16], 1.38%; in assay [17] it was 5.37%; in assay [18] it was 5.18%. The figures for the inhibition in assay [19] and in assay [20] were 34.6% and 2.02%, respectively.
For the compound `CCS(=O)(=O)c1ccc(OC)c(Nc2nccc(N(C)c3ccc4c(C)n[nH]c4c3)n2)c1`, the inhibition in assay [1] was found to be 6.37%; in assay [2], 2.52%; in assay [3], 2.74%; in assay [4], 5.67%; in [5] it was 3.85%; in [6], 2.07%. In addition, the inhibition worked out at 0.72% in [7]; 2.57% in assay [8]; 5.28% in assay [9]; 3.29% in assay [10]; 6.15% in assay [11]; 4.22% in assay [12]. The inhibition in assay [13] was 8.94%; in assay [14] it was 10.8%; in [15] it was -5.27%; in assay [16] it was 94.8%; in assay [17], 104%; in [18], 5.72%. The inhibition in [19] worked out at 32.2%; in assay [20], 39%.

The values are drawn from ChEMBL document CHEMBL1961873, “Compounds: GSK PKIS; Assays: Nanosyn kinase panel” (2012).
